HGIII-sPLA2 inh – Inhibits HGIII-sPLA2 liposome hydrolysis, primary screen | Q9NZ20 | QFRET BODIPY PC-A2 liposome hydrolysis, fluorescence | inhibition, % at 12.2 µM | 370,000 compounds, 0.56% hits | AID 743126;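 active = inhibition above mean plus 3 SD of compounds lying within the high and low control bounds, cut at about 19% in these data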
ADAM10 inh – inhibitors of human ADAM10 | O14672 | recombinant ADAM10, EDANS/DABCYL FRET peptide cleavage, 3 h | inhibition, % at 7 µM | 370,000 compounds, 0.62% hits | AID 720582;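 active = inhibition above a per-campaign cutoff equal to the mean of compounds falling between control-based bounds plus 3 SD, cut at about 20% in these data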
proKLK7 act – activates the human kallikrein-7 zymogen | activation, % at 7 µM | P49862 | 370,000 compounds, 0.9% hits | purified proKLK7, EDANS-DABCYL substrate fluorescence; 100% is mature enzyme control, 0% vehicle;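 active = activation above the mean of all tested compounds plus 3 SD, computed per campaign excluding outliers beyond control limits, cut at about 13% in these data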
Target sequence (P49862 whole entry, looked up): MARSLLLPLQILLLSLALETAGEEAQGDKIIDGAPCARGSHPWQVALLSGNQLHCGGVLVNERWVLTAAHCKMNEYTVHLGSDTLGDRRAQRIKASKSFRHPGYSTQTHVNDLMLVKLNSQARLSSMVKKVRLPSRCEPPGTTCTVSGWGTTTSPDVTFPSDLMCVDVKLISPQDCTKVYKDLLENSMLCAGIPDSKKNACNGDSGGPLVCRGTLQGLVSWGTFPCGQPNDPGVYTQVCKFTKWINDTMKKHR
NRP1-CendR mod – alters CendR peptide binding to human NRP-1. O14786. FAM-RPARPAR peptide binding to NRP-1, fluorescence polarization. inhibition, % at 25 µM. 360,000 compounds, 0.85% hits;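 active = inhibition or corrected inhibition above about 18%, plus a signal ratio from 0.5 to 1.5, limit read from the data, passing the limit was not always enough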
ADAM17 inh – inhibitors of human ADAM17 | inhibition, % at 6.95 µM | recombinant ADAM17, EDANS/DABCYL FRET peptide cleavage | 370,000 compounds, 0.83% hits | P78536 | AID 720648;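 active = inhibition above the mean of compounds lying between control limits plus 3 SD, set per campaign, cut at about 8.5% in these data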
Each line names hits and unclear results; the compound was inactive in the other large screens; ! = not active in a repeat. Rows were chosen to be rich in hits. Some 3.4% of all compounds tested hit in one or more screens of this group.

Cc1ccc(NC(=O)CN(C)CC(=O)Nc2ccc3c(c2)OCO3)cc1	NRP1-CendR mod 22
Fc1ccc(C2=CC(c3ccco3)n3ncnc3N2)cc1 (stereo unspecified)	NRP1-CendR mod 38 (no result: HGIII-sPLA2 inh, ADAM10 inh, proKLK7 act, ADAM17 inh)
Cc1ccc(Cn2c(C(C)Nc3nc(-c4ccc(Cl)c([N+](=O)[O-])c4)cs3)nc3cc(C(F)(F)F)ccc32)cc1 (stereo unspecified)	NRP1-CendR mod 35
CCCN1CCCCC(NC(=O)c2ccccc2OC)C1=O (stereo unspecified)	none (no result: NRP1-CendR mod)
CC1(C)CC(=O)C2=C(C1)OC(N)=C(C#N)C2c1ccccc1 (stereo unspecified)	none
COc1ccc(C(=O)Nc2ccc(NC(C)=O)cc2)cc1S(=O)(=O)N1CCCC1	none
O=C(CN1C(=O)S/C(=C\c2ccc(Cl)cc2)C1=O)NNC(=O)c1ccccc1O	HGIII-sPLA2 inh 44
O=C(NCc1ccc(F)cc1)c1cc(C2CCCCN2C(=O)CCCc2ccccc2)on1 (stereo unspecified)	NRP1-CendR mod 49
COc1ccc(-n2c(SCC(=O)NN=Cc3c(O)ccc4ccccc34)nnc2-c2ccc(C(C)(C)C)cc2)cc1	none (no result: NRP1-CendR mod)
COc1ccc(NC(=O)CN(C)C(=O)c2sc3ccccc3c2Cl)cc1	none
CCCCCCSc1ccc([C@H]2N[C@@](Cc3ccccc3)(C(=O)OC)[C@H]3C(=O)N(C)C(=O)[C@@H]23)cc1OC	NRP1-CendR mod 28
O=C1NC(c2ccc(Cl)cc2)Nc2ccccc21 (stereo unspecified)	none
COc1ccc(/C(O)=C2/C(=O)C(=O)N(CCCC(=O)O)C2c2ccc(OC)c(OC)c2)cc1 (stereo unspecified)	none
COc1ccc(CNC(=O)C[C@H]2C[C@H](C(=O)N3CCCCC3)[C@@]3(C)c4[nH]c5cc(-c6ccco6)ccc5c4CCN3C2=O)cc1OC	proKLK7 act 67.9
O=[N+]([O-])c1cc(-c2nc3nc4ccccc4nc3n2CCc2ccccc2)cc([N+](=O)[O-])c1	NRP1-CendR mod 28
O=C(COC(=O)CCNS(=O)(=O)c1ccc(Cl)cc1)NCc1ccco1	NRP1-CendR mod 19
CCOc1ccc(-c2cc(C(=O)Nc3ccc4c(c3)OCCO4)c3ccccc3n2)cc1	NRP1-CendR mod 56
CC(CCN1CCC(C(O)(c2ccccc2)c2ccccc2)CC1)Oc1ccc(C#N)cc1F (stereo unspecified)	none (no result: NRP1-CendR mod)
O=C(O)c1ccc(NC2=C/C(=N/S(=O)(=O)c3ccccc3)c3ccccc3C2=O)cc1	NRP1-CendR mod 37
O=C(Cc1ccccc1)NCC(=O)N1CCN(c2ccccc2)CC1	NRP1-CendR mod 26.6
CCOC(=O)[C@]12CCCCC/C=C\1N(Cc1ccc(OC)cc1)C(=O)[C@H]2CC(=O)NCc1cccc2ccccc12	none (no result: NRP1-CendR mod)
Cc1ccccc1C(=O)N1CCN(c2ccc(NC(=O)c3ccco3)cc2Cl)CC1	none
CC(=O)N1CCC(O)(c2ccc3c(c2)OCO3)CC1	NRP1-CendR mod 22
Cc1cccc(C)c1NC(=O)C1(C)CSCC(=O)N1CC(C)C (stereo unspecified)	none
Nc1ccn([C@@H]2O[C@H](C(=O)N[C@H](Cc3ccccc3)C(=O)N3CCN(CCO)CC3)[C@@H](O)[C@H]2O)c(=O)n1	none (no result: NRP1-CendR mod)
CCN(CC)C(=O)CC[C@H]1CC[C@]2(CCCN(Cc3ccc(N(C)C)cc3)C2)O1	none (no result: NRP1-CendR mod)
COc1cc2ccc(CC(N)=O)cc2cc1OC	NRP1-CendR mod 37
COC(=O)CCCC1=CC2=C(c3ccccc3)C(=O)C(C)(OC(=O)C3CCCC3)C(=O)C2=CN1C1CCCC1 (stereo unspecified)	NRP1-CendR mod 30
CC(=O)Nc1ccc(N/C(=N\S(=O)(=O)c2ccccc2)c2ccccc2)cc1	none
O=S(=O)(Nc1ccc(Br)cc1)c1cccc(NS(=O)(=O)c2cccs2)c1	NRP1-CendR mod 21
C#CCN1CC(N(C)CCOC(=O)CSc2ccccc2)CS1(=O)=O (stereo unspecified)	none (no result: NRP1-CendR mod)
CC1CC(C)CN(S(=O)(=O)c2cc3c4c(c2)CCN4C(=O)CC3)C1 (stereo unspecified)	NRP1-CendR mod 25
CCOC(=O)CC[C@@]1(C(=O)OCC)C[C@@H](CC(=O)NCCCOC)C(=O)N2CCCC=C21	none (no result: NRP1-CendR mod)
Cc1cc(O)cc(=O)n1-c1cc(F)c(F)c(F)c1	none (no result: NRP1-CendR mod)

Screening data (PubChem)
